# According to the supplement of paper PMC6279402:
# Structures can show the parent of a compound that is named as a salt. ± gives the standard deviation of the averaged measurements.
# Tested on: A549
# Experiment: relative viability (normalised to negative control = 1, bortezomib = 0) (fraction); higher = less cytotoxic
# Conditions: inflammatory serum-free RHB-A with cytokines + LPS, 5 d + 24 h CellTiter-Blue
# [1] = compound 30 nM, GSK126 pretreatment: 5 uM GSK126
# [2] = compound 30 nM, GSK126 pretreatment: none (vehicle)
# [3] = compound 300 nM, GSK126 pretreatment: 5 uM GSK126
# [4] = compound 300 nM, GSK126 pretreatment: none (vehicle)
compound,measurement,setting,value
O=C1NC(=O)/C(=C/c2ccc(-c3ccc(F)cc3O)o2)S1,relative viability,[1],0.977 ± 0.15
same,relative viability,[2],0.857 ± 0.062
same,relative viability,[3],0.744 ± 0.082
same,relative viability,[4],0.839 ± 0.1
CS(=O)(=O)c1ccc(C(=O)Nc2ccc(Cl)c(-c3ccccn3)c2)c(Cl)c1 [Vismodegib],relative viability,[1],0.993 ± 0.058
same,relative viability,[2],0.952 ± 0.12
same,relative viability,[3],1.05 ± 0.14
same,relative viability,[4],1.03 ± 0.074
CCc1cccc(CC)c1NC(=O)N1Cc2[nH]nc(NC(=O)c3ccc(N4CCN(C)CC4)cc3)c2C1,relative viability,[1],0.891 ± 0.14
same,relative viability,[2],0.91 ± 0.12
same,relative viability,[3],0.701 ± 0.13
same,relative viability,[4],0.557 ± 0.075
COc1cc2ncnc(Nc3cccc(Br)c3)c2cc1OC,relative viability,[1],0.996 ± 0.044
same,relative viability,[2],0.976 ± 0.048
same,relative viability,[3],0.537 ± 0.17
same,relative viability,[4],0.701 ± 0.086
NCC(=O)CCC(=O)O [Aminolevulinic acid hydrochloride; Aminolevulinic acid],relative viability,[1],1.08 ± 0.17
same,relative viability,[2],0.985 ± 0.1
same,relative viability,[3],1.05 ± 0.12
same,relative viability,[4],0.981 ± 0.053
CNC(=O)c1cc(Oc2ccc(NC(=O)Nc3ccc(Cl)c(C(F)(F)F)c3)c(F)c2)ccn1 [Regorafenib; BAY 73-4506(Regorafenib)],relative viability,[1],0.913 ± 0.055
same,relative viability,[2],0.892 ± 0.016
same,relative viability,[3],1.02 ± 0.031
same,relative viability,[4],0.913 ± 0.014
CC[C@@]1(O)C(=O)OCc2c1cc1n(c2=O)Cc2cc3c(CN(C)C)c(O)ccc3nc2-1 [Topotecan HCl; Topotecan hydrochloride],relative viability,[1],0.421 ± 0.033
same,relative viability,[2],0.383 ± 0.021
same,relative viability,[3],0.317 ± 0.026
same,relative viability,[4],0.221 ± 0.038
CS(=O)(=O)OCCCCOS(C)(=O)=O [Busulfan],relative viability,[1],0.889 ± 0.017
same,relative viability,[2],0.865 ± 0.038
same,relative viability,[3],0.916 ± 0.067
same,relative viability,[4],0.893 ± 0.024
COc1cc2nccc(Oc3ccc(NC(=O)Nc4ccc(F)cc4F)c(F)c3)c2cc1OC,relative viability,[1],0.86 ± 0.097
same,relative viability,[2],0.832 ± 0.051
same,relative viability,[3],0.916 ± 0.12
same,relative viability,[4],1.01 ± 0.075
Cc1nc(Nc2ncc(C(=O)Nc3c(C)cccc3Cl)s2)cc(N2CCN(CCO)CC2)n1 [Dasatinib],relative viability,[1],0.89 ± 0.089
same,relative viability,[2],0.882 ± 0.093
same,relative viability,[3],1.03 ± 0.077
same,relative viability,[4],0.956 ± 0.12
O=C1C(c2c(O)[nH]c3ccccc23)=Nc2ccccc21 [Indirubin; INDIRUBIN],relative viability,[1],0.788 ± 0.038
same,relative viability,[2],0.796 ± 0.041
same,relative viability,[3],0.762 ± 0.078
same,relative viability,[4],0.807 ± 0.045
Cn1c(=O)n(-c2ccc(C(C)(C)C#N)cc2)c2c3cc(-c4cnc5ccccc5c4)ccc3ncc21,relative viability,[1],0.581 ± 0.063
same,relative viability,[2],0.624 ± 0.034
same,relative viability,[3],0.209 ± 0.0083
same,relative viability,[4],0.21 ± 0.0091
CCS(=O)(=O)Nc1ccc2[nH]c(O)c(C(=Nc3ccc(CN4CCCCC4)cc3)c3ccccc3)c2c1 [Hesperadin],relative viability,[1],0.652 ± 0.13
same,relative viability,[2],0.598 ± 0.063
same,relative viability,[3],0.336 ± 0.019
same,relative viability,[4],0.331 ± 0.022
C[C@@H](Oc1cc(-n2cnc3ccc(CN4CCN(C)CC4)cc32)sc1C(N)=O)c1ccccc1C(F)(F)F,relative viability,[1],0.481 ± 0.028
same,relative viability,[2],0.326 ± 0.05
same,relative viability,[3],0.517 ± 0.02
same,relative viability,[4],0.363 ± 0.072
C/C=C1\NC(=O)[C@H]2CSSCC/C=C/[C@H](CC(=O)N[C@H](C(C)C)C(=O)N2)OC(=O)[C@H](C(C)C)NC1=O [Depsipeptide],relative viability,[1],0.00208 ± 0.0052
same,relative viability,[2],0.00595 ± 0.0056
same,relative viability,[3],-0.0034 ± 0.0005
same,relative viability,[4],-0.00514 ± 0.00076
CCCCC(=O)OCC(=O)[C@]1(O)Cc2c(O)c3c(c(O)c2[C@@H](O[C@H]2C[C@H](NC(=O)C(F)(F)F)[C@H](O)[C@H](C)O2)C1)C(=O)c1c(OC)cccc1C3=O [Valrubicin],relative viability,[1],0.989 ± 0.055
same,relative viability,[2],1.01 ± 0.042
same,relative viability,[3],0.899 ± 0.027
same,relative viability,[4],0.879 ± 0.041
Cc1[nH]c(/C=C2\C(=O)Nc3ccccc32)c(C)c1CCC(=O)O,relative viability,[1],0.78 ± 0.0017
same,relative viability,[2],0.775 ± 0.032
same,relative viability,[3],0.786 ± 0.08
same,relative viability,[4],0.772 ± 0.029
Cc1cnc(NC(=O)Nc2cc(Br)c(C)cc2OC[C@@H]2CNCCO2)cn1,relative viability,[1],0.539 ± 0.03
same,relative viability,[2],0.607 ± 0.081
same,relative viability,[3],0.414 ± 0.05
same,relative viability,[4],0.338 ± 0.028
Cc1cc(Nc2cc(CN3CCOCC3)c3nc(C)c(Cc4ccc(Cl)cc4F)n3n2)n[nH]1,relative viability,[1],0.974 ± 0.13
same,relative viability,[2],0.988 ± 0.062
same,relative viability,[3],1.24 ± 0.078
same,relative viability,[4],1.23 ± 0.03
Nc1ncn([C@@H]2O[C@H](CO)[C@@H](O)[C@H]2O)c(=O)n1 [Azacitidine; 5-azacytidine],relative viability,[1],0.841 ± 0.27
same,relative viability,[2],0.854 ± 0.13
same,relative viability,[3],0.903 ± 0.15
same,relative viability,[4],0.996 ± 0.13
